MPTP inh: inhibitors of mitochondrial permeability transition pore; AID 602449; inhibition, % at 10 µM; 1.4% of 360,000 active; isolated mouse mitochondria, Ca2+ swelling absorbance, 30 min;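 active means inhibition of 50% or more, scaled per plate between neutral and stimulator controls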
Gli-Sufu antag: blocks Gli-Sufu signaling in a luciferase reporter. Sufu-KO-LIGHT fibroblasts, Gli luciferase reporter luminescence. inhibition, % at 5 µM. 0.74% of 340,000 active. AID 588413;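 active means inhibition above about 55%, limit read from the data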
CSC inhib: blocks cancer stem cells; cancer stem cell-like cells viability, luminescence; inhibition, % at 7.5 µM; 1.1% of 300,000 active; AID 2717; in the data active means inhibition above about 75%; tested in HMLE shEcad cells
GRIN3A LBD mod: NR3A (human) ligand-binding domain modulation. Tm shift relative to glycine control, % at 25 µM. 2.5% of 340,000 active. NR3A LBD differential scanning fluorimetry, Tm shift; 0% = protein alone, 100% = glycine-bound protein;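 active means melting temperature shift of at least 10% of the positive control shift, at one fixed dose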
Mdm2 MdmX PPI: disrupts the human Mdm2-MdmX interaction; SaOS-2 split-luciferase Mdm2/MdmX complementation, luminescence; inhibition, % at 8 µM; 3% of 330,000 active;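 active means inhibition of at least 50% at 8 µM in the primary screen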
Target sequence (O15151 whole entry, looked up): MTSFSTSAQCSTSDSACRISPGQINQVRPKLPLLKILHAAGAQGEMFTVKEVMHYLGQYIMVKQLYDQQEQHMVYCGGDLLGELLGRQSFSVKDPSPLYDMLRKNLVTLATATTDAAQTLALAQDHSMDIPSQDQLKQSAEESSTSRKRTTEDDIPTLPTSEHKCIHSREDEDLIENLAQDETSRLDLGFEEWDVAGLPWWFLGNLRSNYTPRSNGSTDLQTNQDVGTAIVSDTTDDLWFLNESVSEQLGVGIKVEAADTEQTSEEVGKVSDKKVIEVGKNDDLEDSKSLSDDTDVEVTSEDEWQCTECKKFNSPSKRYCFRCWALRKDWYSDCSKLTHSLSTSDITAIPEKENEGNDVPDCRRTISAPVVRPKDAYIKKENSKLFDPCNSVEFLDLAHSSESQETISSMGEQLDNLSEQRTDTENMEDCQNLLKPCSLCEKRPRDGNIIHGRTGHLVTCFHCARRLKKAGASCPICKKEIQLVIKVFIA
Target sequence (Q00987 whole entry, looked up): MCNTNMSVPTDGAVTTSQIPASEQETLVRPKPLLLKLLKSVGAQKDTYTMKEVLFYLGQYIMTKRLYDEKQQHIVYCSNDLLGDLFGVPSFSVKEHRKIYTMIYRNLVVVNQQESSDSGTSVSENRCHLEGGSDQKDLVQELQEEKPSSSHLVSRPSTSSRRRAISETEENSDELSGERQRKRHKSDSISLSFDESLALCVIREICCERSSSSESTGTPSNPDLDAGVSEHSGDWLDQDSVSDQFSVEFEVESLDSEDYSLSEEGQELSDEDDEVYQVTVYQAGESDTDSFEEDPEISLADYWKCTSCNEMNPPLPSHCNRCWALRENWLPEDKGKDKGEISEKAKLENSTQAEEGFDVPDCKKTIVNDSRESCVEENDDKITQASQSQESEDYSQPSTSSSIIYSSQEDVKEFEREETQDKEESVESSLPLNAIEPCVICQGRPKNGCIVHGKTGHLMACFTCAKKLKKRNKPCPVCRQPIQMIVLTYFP
Beta apoptosis: blocks beta cell apoptosis; INS-1E cytokine-induced death, ATP luminescence, 48 h; percent of positive-control rescue, neutral wells zero; protection from apoptosis, % (test concentration not listed); 0.8% of 300,000 active; AID 435005;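 active means Every replicate reaches about 75%, or at least half do and their mean reaches it too, limit read from the data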;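 further: higher means more ATP so stronger rescue from cytokine killing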
Gli-Sufu confirm: confirmation of Gli-SUFU pathway antagonists. shares compounds with Gli-Sufu antag. Sufu-KO-LIGHT cells, Gli luciferase reporter, luminescence. inhibition, % at 5 µM. 40% of 2,500 active. AID 602428;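 active means mean inhibition at 5 µM reaching about 45%, limit read from the data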
SufuKO cytotox: cytotoxicity counter-screen for Gli-SUFU antagonists. AID 651994. shares compounds with Gli-Sufu antag. cytotoxicity, % at 5 µM. Sufu-KO-LIGHT cells cytotoxicity, ATP luminescence. 32% of 2,500 active;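 active means mean cytotoxicity at 5 µM above about 25%, limit read from the data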;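 further: cells exposed to compound overnight for roughly 16 to 18 hours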
Wnt3a cs: counter-screen for Gli-SUFU antagonists: Wnt3a reporter inhibition. shares compounds with Gli-Sufu antag. Wnt-LIGHT cells, Wnt3a-driven luciferase reporter, luminescence. inhibition, % at 6.25 µM. 20% of 2,500 active. AID 651995;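 active means mean inhibition above about 25%, limit read from the data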
A number is an active result; - = inactive; . = no result given. Hits are enriched below; roughly 6.6% of the tested compounds scored in any of these assays.

SMILES | MPTP inh | Gli-Sufu antag | CSC inhib | GRIN3A LBD mod | Mdm2 MdmX PPI | Beta apoptosis | Gli-Sufu confirm | SufuKO cytotox | Wnt3a cs
CN(CC(=O)Nc1ccc(Cl)cc1)CC(=O)Nc1cccc(Br)c1 | - | 55 | - | - | - | - | - | - | -
COc1ccc(S(=O)(=O)N2CCCOC2CNC(=O)C(=O)NCCO)cc1 (stereo not drawn) | - | . | . | . | . | . | . | . | .
COc1ccc(OC)c(NS(=O)(=O)c2ccc(-c3coc(C)n3)cc2)c1 | - | - | - | - | - | - | . | . | .
COc1cc(CN2C[C@@H](CO)O[C@@H](n3cnc4c(N5CCOCC5)ncnc43)C2)cc(OC)c1OC | - | . | . | . | . | . | . | . | .
CC1(C)CC(=O)C=C(c2ccc3[nH]ccc3c2)C1 | - | - | - | - | - | - | . | . | .
Cc1cccnc1NC(=O)c1ccc(Cl)c(S(=O)(=O)N2CCCCCC2)c1 | - | 84 | - | - | - | - | - | - | -
CCc1ccc(N2CCN(S(=O)(=O)CC34CCC(CC3=O)C4(C)C)CC2)cc1 (stereo not drawn) | - | - | - | - | - | - | . | . | .
CC[n+]1c(/C=C/N(C)c2ccccc2)oc2ccc(Cl)cc21 | - | 79 | - | - | - | - | 83 | 27 | 39
COC(=O)c1cc(S(=O)(=O)N2CCN(c3ccc(C(C)=O)cc3)CC2)c[nH]1 | - | 62 | - | - | - | - | - | - | -
Cc1cc(C)nc(NS(=O)(=O)c2ccc(N=NN(C)C)cc2)n1 | - | - | - | - | - | - | . | . | .
CCOC(=O)c1c(CC(C)C)csc1NC(=O)COC(=O)c1cc(OC)c(OC)cc1[N+](=O)[O-] | - | 56 | - | - | - | - | - | - | -
CC(C)=CCSc1nnc([C@@H](NC(=O)OC(C)(C)C)C(C)C)o1 | - | 60 | - | - | - | - | - | 25 | -
CCCCCCC[N+](CC)(CC)CCCCc1ccc(Cl)cc1 | - | 85 | - | - | - | 114 | 88 | 26 | -
Cc1ccc(C(O)c2ncc(-c3cccc(C(F)(F)F)c3)[nH]2)cc1F (stereo not drawn) | - | . | . | . | . | . | . | . | .
CCOC(=O)C1=NN(C(=O)Nc2cccc(C(F)(F)F)c2)C2C(=O)N(c3cccc(C(F)(F)F)c3)C(=O)C12 (stereo not drawn) | - | 70 | - | - | - | - | - | - | -
O=C(COC(=O)c1cccc(-n2cnnn2)c1)c1ccc(Br)cc1 | - | - | - | - | - | - | . | . | .
CC1Sc2n(c3ccccc3[n+]2C)N=C1c1ccccc1 (stereo not drawn) | - | 59 | - | - | - | - | 75 | 27 | -
CS(=O)(=O)c1ccc(-c2sc3ccccc3c2C#CCCO)cc1 | - | - | - | - | - | - | . | . | .
O=C(Cn1nc(C(=O)O)c2ccccc2c1=O)Nc1ccccc1C(F)(F)F | - | 79 | - | - | - | - | - | - | -
COc1cc(/C=N/NC(=O)c2ccc(CN3C(=O)c4cccc5cccc3c45)cc2)cc(OC)c1O | - | - | - | - | - | - | . | . | .
CCN(CC)CCn1c(NCc2ccc(OC)cc2)nc2ccccc21 | - | 56 | - | - | - | - | - | - | -
O=C(Cn1cc(C(F)(F)F)ccc1=O)N/N=C/c1ccc(Cl)c(Cl)c1 | - | - | - | - | - | - | - | - | -
O=c1c2ccccc2nc2n1C(CSCc1ccc(Cl)cc1Cl)CS2 (stereo not drawn) | - | - | - | - | - | - | - | 33 | -
COc1cc(CCC(=O)OCC(=O)Nc2sccc2C(N)=O)cc(OC)c1OC | - | - | . | - | - | . | . | . | .
Clc1ccc(-c2c[n+](Cc3ccc(Cl)cc3Cl)c3n2CCCCC3)cc1 | - | 65.5 | - | - | - | - | 74.6 | 30.4 | -
SMILES | MPTP inh | Gli-Sufu antag | CSC inhib | GRIN3A LBD mod | Mdm2 MdmX PPI | Beta apoptosis | Gli-Sufu confirm | SufuKO cytotox | Wnt3a cs
CCCc1ccc(-c2ccc(/C=C/C(=O)O)cc2)nc1 | - | 71 | - | - | . | - | 69 | 56 | 91
O=C(NC1CCCC1)C(c1ccccc1)N(Cc1cccnc1)C(=O)Cc1cccs1 (stereo not drawn) | - | 57 | - | - | - | - | - | - | -
CC(C)Oc1ccc(CCNC(=O)C2CCC(=O)N(Cc3cccc(F)c3)C2)cc1 (stereo not drawn) | - | 57 | - | - | - | - | - | - | -
Cc1ccc(C(=O)Cn2c(=N)n(CCN3CCOCC3)c3ccccc32)cc1 | - | - | - | - | - | - | . | . | .
N=c1c2c(n(Cc3ccc(F)cc3)c3c1CCC3)CCCC2 | - | 66 | - | - | - | - | 69 | - | -
COc1ccc(Cn2c(=O)[nH]c3cc(C(=O)NCCCOC(C)C)ccc3c2=O)cc1 | - | - | - | - | - | - | . | . | .
CN(C)c1ccncc1C(=O)Nc1ccc(F)cc1F | - | 59 | - | - | - | - | - | - | -
N=c1c2c(n(Cc3ccc(Cl)cc3)c3c1CCC3)CCC2 | - | 80 | . | - | - | - | 82 | 25 | 48
COc1ccc(/C=N/Nc2ncnc3sc(C)c(C)c23)cc1 | - | - | - | - | - | - | . | . | .
Cc1cccnc1NC(=O)c1ccc(Cl)c(S(=O)(=O)N2CCCC2)c1 | - | - | - | - | - | - | . | . | .
CCOc1cc(C(=O)N/N=C/C(Br)=C/c2ccccc2)cc(OCC)c1OCC | - | - | - | - | - | - | 64.5 | 46.8 | -
CC(C)(C)OC(=O)NCCCCCNC(=O)c1nc[nH]c1C(=O)NCCCCCNC(=O)OC(C)(C)C | - | 55 | . | - | - | - | - | - | -
Oc1ccc(/C=N/Nc2nc(N3CCCC3)nc(N3CCCC3)n2)cc1O | - | 64 | - | - | - | - | 51 | - | 83
O=C(Cc1ccc(NC(=O)C2CCCN(C(=O)C3CCCCC3)C2)cc1)Nc1ccc(C(=O)N2CCOCC2)cc1 (stereo not drawn) | - | - | . | - | . | . | . | . | .
O=C(/C=C/c1cccc2ccccc12)c1ccncc1 | - | - | - | - | . | - | 47 | 37 | -
Cc1ccccc1NC(=O)NCCCCc1ccccc1 | - | 96 | - | - | - | - | - | - | -
CCNC(=O)C1(C)CCN(C(=O)c2ccc(OC(F)F)cc2)C1 (stereo not drawn) | - | . | . | . | . | . | . | . | .
CC1(C)CC(=O)C2=C(C1)NC1=C(C(=O)c3ccccc31)C2c1ccccc1 (stereo not drawn) | - | - | - | - | - | - | . | . | .
CCOC(=O)/C(C(=O)Nc1ccccc1Cl)=C1/NC(C)(C)Cc2ccccc21 | - | - | - | - | - | - | . | . | .
O=C(NC(C(=O)c1ccccc1)N1CCCCCC1)c1ccco1 (stereo not drawn) | - | - | - | - | - | - | . | . | .
S=C(Nc1ccc(Cl)cc1)NC1CC2CCCC(C1)N2C1CCCC1 (stereo not drawn) | - | 60.5 | - | - | - | - | - | 31.1 | -
CNC(=S)N/N=C(\C)c1ccc(C)c(C)c1 | - | - | - | - | - | - | . | . | .
CC(=O)c1ccc(NS(=O)(=O)c2ccc(C)cc2)cc1 | - | - | - | - | - | - | - | - | -
CC1CCN(C(=O)COC(=O)C23CC4CC(CC(O)(C4)C2)C3)CC1 | - | - | . | - | - | - | . | . | .

Screening data as filed in PubChem.
